Test results reported in PubChem BioAssay AID602381 (National Center for Advancing Translational Sciences (NCATS), 2012).
Calls of active or inactive are those of the source. Calls follow the shape of the dose curve; as a rule, active = well fitted curve in the direction sought with a large enough effect; inactive = no such curve, though single readings can be large or run the other way.

Target: Pyruvate kinase PKLR (Homo sapiens) (UniProt P30613)
Assay: qHTS for Activators of Human Muscle Isoform 2 Pyruvate Kinase (PK): Extended Characterization using Reticulocyte PK
Settings: purified hPK-R, Kinase-Glo ATP luminescence, 1 h; series mostly up to 57.5 µM
From the text: Human pyruvate kinase reticulocyte (hPK-R) enzyme was supplied as a highly purified (>95% pure) preparation from Structural Genomics Consortium in Toronto (Ontario, Canada) and assayed for its ability to generate ATP from ADP using phosphoenolpyruvate (PEP) as a substrate. ATP generation was detected in a coupled reaction by luciferase-mediated luminescence, an ATP-dependent process. Pyruvate kinase substrates, PEP and ADP, were present in the assay at Km and approximately 10-fold below Km respectively. The enzyme was assayed at an intermediate level of activity to screen for both inhibitors and activators. NIH Chemical Genomics Center [NCGC] NIH Molecular Libraries Probe Centers Network [MLPCN] MLPCN Grant: MH085679 Assay Submitter (PI): Matthew G. Vander Heiden, Harvard Medical School
Three uL of substrate mix (at r.t.) in assay buffer (50 mM Imidazole pH7.2, 50 mM KCl, 7 mM MgCl2, 0.01% Tween 20, 0.05% BSA) was dispensed into white solid bottom 1,536 well microtiter plates so that the final concentrations of substrates in the assay were 0.1 mM ADP and 0.5 mM PEP. 23 nL of compound were delivered by a pin tool and 1 uL of enzyme mix (final concentration of 0.1 nM) in assay buffer (4 degree Celsius) was added. Plates were incubated at room temperature for 1 hour. Two uL of detection mix (Kinase-Glo, Promega; at 4 degree Celsius protected from light) was added and luminescence read by a ViewLux (Perkin Elmer) at 1 second exposure/plate. Data were normalized to the uninhibited (row 31). Additionally, a no enzyme and 5-fold enzyme control was dispensed in row 32, split equally between the two conditions.

Chain of Pyruvate kinase PKLR (Homo sapiens) (P30613 whole entry, looked up, canonical isoform): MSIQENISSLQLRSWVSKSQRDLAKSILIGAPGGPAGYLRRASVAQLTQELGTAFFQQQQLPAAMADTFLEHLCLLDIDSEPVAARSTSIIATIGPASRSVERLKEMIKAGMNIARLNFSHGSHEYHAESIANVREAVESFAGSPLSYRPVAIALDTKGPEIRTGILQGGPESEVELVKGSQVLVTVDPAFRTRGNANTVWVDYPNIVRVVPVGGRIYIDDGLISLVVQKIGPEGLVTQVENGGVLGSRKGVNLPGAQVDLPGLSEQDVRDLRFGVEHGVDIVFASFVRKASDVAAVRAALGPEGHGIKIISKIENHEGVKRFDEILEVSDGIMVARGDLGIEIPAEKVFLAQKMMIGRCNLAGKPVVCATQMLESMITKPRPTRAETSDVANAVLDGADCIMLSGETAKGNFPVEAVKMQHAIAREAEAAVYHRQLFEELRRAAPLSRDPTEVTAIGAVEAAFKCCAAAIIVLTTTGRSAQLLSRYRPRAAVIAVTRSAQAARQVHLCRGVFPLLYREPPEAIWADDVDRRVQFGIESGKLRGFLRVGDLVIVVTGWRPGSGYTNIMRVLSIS

outcome, inactive:
Cc1cc2c(s1)c1cnn(Cc3c(Cl)ccc(C)c3F)c(=O)c1n2C
Cc1cc2c(s1)c1cnn(Cc3cc(F)ccc3F)c(=O)c1n2C
Cc1cc2c(s1)c1cnn(Cc3ccc(F)cc3F)c(=O)c1n2C
COc1cccc(Cn2ncc3c4sc(S(C)=O)cc4n(C)c3c2=O)c1 (stereo not given)
Cc1cc2c(s1)c1cnn(Cc3cc(F)c(F)cc3F)c(=O)c1n2C
